According to PubChem BioAssay (NCATS):
Records with an inconclusive call do not appear. Calls of active or inactive are those of the source. Calls come from the whole dose curve; as a rule, active = well fitted curve in the direction sought with a large enough effect; inconclusive = small, poorly fitted or top-dose-only effect, or another doubt; inactive = no such curve, though single readings can be large; an effect the other way counts as inactive or inconclusive.

Key:
[1] = Cellular Toxicity (caspase-3) Mesangial (AID 660);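 note: combined caspase 3 and 7 activity read by Caspase-Glo luminescence; cells exposed to compound for 16 h before the caspase read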
Outline: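 Concentration-response qHTS: compound-induced rise in caspase 3/7 luminescence in human mesangial cells after 16 h, normalized to DMSO and 100 uM tamoxifen controls.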

[2] = Cellular Toxicity (caspase-3) SK-N-SH (AID 661);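 note: cells exposed to compound for 16 hours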
Outline: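 Caspase 3/7 activation is measured as a luminescence increase from aminoluciferin released by substrate cleavage in SK-N-SH cells after 16 hr compound treatment; values are AC50 from concentration-response curves.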

[3] = Cellular Toxicity (caspase-3) H-4-II-E (AID 663);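 note: cells exposed to compound for 16 hr before readout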
Outline: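 Luminescence from caspase-cleaved aminoluciferin substrate, read 20 min after reagent addition, reports caspase 3/7 activation in rat H-4-II-E cells after 16 hr compound exposure. Normalized to DMSO (basal) and 100 uM tamoxifen (100%); AC50 from Hill fits.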

[4] = Cellular Toxicity (caspase-3) Hek293 (AID 664);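 note: cells exposed to compound for 16 h at 37 °C before readout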
Outline: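 Activation of caspase-3/7 is measured as increased luminescence from cleaved peptide-aminoluciferin substrate in HEK293 cells treated 16 hours at 37 °C. AC50 values come from Hill-equation fits of concentration-response data.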

[5] = Cellular Toxicity (caspase-3) N2a (AID 665);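 note: compound exposure lasted 16 h at 37 °C before readout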
Outline: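 Plated mouse neuroblastoma N2a cells received titrated compounds for 16 h in complete medium. Caspase activity was then detected with a peptide-aminoluciferin luminescent reagent.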

[6] = Cellular Toxicity (caspase-3) NIH 3T3 (AID 666)
Outline: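 Concentration-response qHTS in NIH 3T3 mouse fibroblasts scores caspase-3/7 activation as rising luminescence after 16 hr compound exposure. Signals are scaled between DMSO-only and 100 uM tamoxifen.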

[7] = Cellular Toxicity (caspase-3) Renal Proximal Tubule (AID 667);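 note: cells exposed to compound for 16 hours at 37 °C before detection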
Outline: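 AC50 derived by standard Hill fit of concentration-response data, normalized between DMSO basal and 10 uM staurosporine as 100% stimulation. Cells: primary rat kidney proximal tubule, 16 h treatment at 37 °C.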

[8] = biological target: Cytochrome P450 3A4 (Homo sapiens) (UniProt P08684); test: qHTS Assay for Inhibitors and Substrates of Cytochrome P450 3A4 (AID 884); note: series mostly up to about 57 µM; nearly all actives have a fitted effect of over 50% in size
Chain of Cytochrome P450 3A4 (Homo sapiens) (P08684 whole entry, looked up): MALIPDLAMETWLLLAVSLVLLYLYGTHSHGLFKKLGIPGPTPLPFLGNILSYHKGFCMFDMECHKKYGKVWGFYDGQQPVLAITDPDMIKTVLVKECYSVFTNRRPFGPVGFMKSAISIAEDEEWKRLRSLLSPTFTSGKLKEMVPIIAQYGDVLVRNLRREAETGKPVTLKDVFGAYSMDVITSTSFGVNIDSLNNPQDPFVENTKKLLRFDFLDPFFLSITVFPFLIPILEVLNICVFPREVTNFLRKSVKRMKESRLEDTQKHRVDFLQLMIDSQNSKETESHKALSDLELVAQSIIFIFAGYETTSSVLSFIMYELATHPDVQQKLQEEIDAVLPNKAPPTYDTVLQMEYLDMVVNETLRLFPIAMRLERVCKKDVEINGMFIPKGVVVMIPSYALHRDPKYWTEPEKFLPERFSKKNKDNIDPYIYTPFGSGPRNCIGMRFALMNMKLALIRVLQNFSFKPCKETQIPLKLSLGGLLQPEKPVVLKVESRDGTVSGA
Outline: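 20 nM human CYP3A4 with 25 uM Luciferin-PPXE (at KM) in 200 mM KPO4, preincubated 10 min with compound; NADPH regeneration started a 60 min RT reaction. Luciferin detected by luminescence, normalized to 57 uM ketoconazole as full inhibition.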

[9] = Cell Viability - LYMP2-001 (AID 921);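 note: series mostly up to about 92 µM; cells exposed to compound for 24 h at 37 °C; nearly all actives have a fitted effect of over 70% in size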
Outline: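 Steps: seed 2500 lymphoblastoid cells/well; 5 hr, 37 C; add compound; 24 hr, 37 C; CellTiter-Glo reagent, 30 min room temperature; read luminescence. Concentration-response modeled by Hill equation for AC50.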

[10] = MultiTox-Fluor Cytotoxicity Assay - LYMP1-001 - Dead Cells (AID 946)
Outline: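 Cytotoxicity as increased dead-cell protease fluorescence (bis-AAF-R110, 485/520 nm), read 60 min after MultiTox-Fluor reagent. Human lymphoblastoid line exposed 16 h; Hill-fitted AC50, with DMSO as 0% and 15 uM tetraoctylammonium bromide as 100%.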

[11] = MultiTox-Fluor Cytotoxicity Assay - LYMP1-001 - Live Cells (AID 947)
[12] = Cell Viability - LYMP1-002 - Assay at 16 hr (AID 948)
Outline: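 Seed 2500 LYMP1-002 cells per well in complete medium and hold 5 hr at 37 C. Add compound across a concentration series and incubate 16 hr at 37 C. Add CellTiter-Glo, wait 30 min at room temperature, read luminescence.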

[13] = MultiTox-Fluor Cytotoxicity Assay - LYMP1-002 - Live Cells (AID 955);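 note: cells exposed to compound for 16 hours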
Outline: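 Cytotoxicity in the human lymphoblastoid line LYMP1-002 is measured as loss of live-cell protease activity after 16 h treatment in complete culture medium. AC50 is derived from Hill-equation fits of qHTS concentration-response data.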

[14] = MultiTox-Fluor Cytotoxicity Assay - LYMP1-002 - Dead Cells (AID 960); note: nearly all actives have a fitted effect of over 60% in size
Outline: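 Acute cytotoxicity in a human lymphoblastoid line is scored as rising dead-cell protease signal after 16 hr exposure at 37 C, measured fluorometrically (485/520).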

[15] = MultiTox-Fluor Cytotoxicity Assay - LYMP1-003 - Dead Cells (AID 961); note: nearly all actives have a fitted effect of over 70% in size
Outline: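 Dead-cell protease release, detected as bis-AAF-R110 fluorescence at 485/520 nm, was measured in LYMP1-003 cells after 16 h compound treatment at 37 C. AC50 values came from Hill-modeled qHTS curves normalized to DMSO (0%) and 15 uM tetraoctylammonium bromide (100%).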

[16] = MultiTox-Fluor Cytotoxicity Assay - LYMP1-003 - Live Cells (AID 962);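 note: cells exposed to compound for 16 hours at 37 °C; cytotoxic hits lower the live-cell protease signal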
Outline: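 Cells plated at 2500 per well and incubated 5 hr; compounds added and incubated 16 hr at 37 C; MultiTox-Fluor reagent added for 60 min at room temperature; fluorescence of liberated AFC measured at 405/510 nm.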

[17] = Cell Viability - LYMP1-003 - Assay at 24 hr (AID 963)
Outline: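 Acute toxicity in LYMP1-003 lymphoblastoid cells: 24 hr compound treatment at 37 C, ATP measured with CellTiter-Glo after 30 min at room temperature. AC50 derived by fitting the Hill equation to qHTS titrations.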

[18] = Cell Viability - LYMP1-003 - Assay at 40 hr (AID 964); note: series mostly up to about 92 µM; nearly all actives have a fitted effect of over 60% in size
Outline: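 This qHTS cytotoxicity screen treats human lymphoblastoid cells (LYMP1-003) with compounds for 40 hr and quantifies cellular ATP via luciferase luminescence.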

[19] = Cell Viability - LYMP2-003 (AID 965);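 note: cells exposed to compounds for 24 h before reading; nearly all actives have a fitted effect of over 50% in size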
Outline: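 Seed 2500 lymphoblastoid cells/well; incubate 5 hr, 37 C; add compounds; incubate 24 hr, 37 C; add CellTiter-Glo, 30 min RT; read luminescence. AC50 from Hill fit.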

Measured: Potency

C[C@@H]1[C@H](O)[C@@H](C)/C=C/C=C/C=C/C=C/C=C/C=C/C=C/[C@H](O[C@@H]2O[C@H](C)[C@@H](O)[C@H](N)[C@@H]2O)C[C@@H]2O[C@](O)(C[C@@H](O)C[C@@H](O)[C@H](O)CC[C@@H](O)C[C@@H](O)CC(=O)O[C@H]1C)C[C@H](O)[C@H]2C(=O)O
inactive: all assays above
